We go through 15 compounds from PubChem BioAssay.

Calls of active or inactive are those of the source.

The nature of assay [1]: A549 cell viability effects, profiling panel, calcein-AM fluorescence, 48 h, basal (AID 1162). The conditions noted are these: higher = more signal.
The nature of assay [2]: adipocyte viability effects, profiling panel, cell-based, 3T3-L1 adipocytes, calcein-AM fluorescence, 48 h, basal (AID 1163). Conditions: 3T3-L1 adipocytes viability, higher = more signal.
A short description of assay [3]: HepG2 cell viability effects, profiling panel, calcein-AM fluorescence, 48 h, basal (AID 1164). The conditions noted are these: higher = more signal.
The nature of assay [4]: MM1S cell viability effects, profiling panel, calcein-AM fluorescence, 48 h, basal (AID 1165).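 Further: viability of MM1S multiple myeloma cells under basal unstimulated conditions.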 The conditions noted are these: higher = more signal.
Assay [5] in a line: basal RPMI8226 viability, no added stimulus, profiling panel, cell-based, calcein-AM fluorescence, 48 h, PK04 Diversity Set (AID 1166).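 Further: cells grown under basal conditions without added stimulus.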 The conditions noted are these: RPMI8226 myeloma viability, higher = more signal.
Assay [6] in a line: basal HepG2 mitochondrial membrane potential changes, profiling panel, cell-based, JC-1 fluorescence, 24 h, 100 nL compound (AID 1167). Conditions: higher = more signal.
A short description of assay [7]: basal 3T3-L1 adipocyte mitochondrial potential changes, profiling panel, cell-based, JC-1 fluorescence, 3T3-L1 adipocytes, 24 h, 100 nL compound (AID 1168). The conditions noted are these: JC-1 mitochondrial fluorescence, higher = more signal, called active from +8 up or from −8 down.
Assay [8] is described as follows: basal RPMI8226 mitochondrial membrane potential changes, profiling panel, cell-based, JC-1 fluorescence, 24 h, 100 nL compound (AID 1169). Conditions: RPMI8226 myeloma, JC-1 mitochondrial potential fluorescence, higher = more signal.
The nature of assay [9]: basal MM1S mitochondrial membrane potential changes, profiling panel, cell-based, JC-1 fluorescence, 24 h, 100 nL compound (AID 1170). Conditions: higher = more signal.
Assay [10] is described as follows: A549 lung cancer cell viability effects, profiling panel, resazurin fluorescence, 24 h, PK04 Diversity Set (AID 1171). The conditions noted are these: higher = more signal, called active from +8 up or from −8 down.
Further: test concentration not given here.

For the compound `O=C1OCCC=C[C@H]2OC34C=CCN(Cn5nnc6ccccc65)C(=O)[C@H]3N(CCCCCO)C(=O)[C@@H]4C12` (stereo not given in full), the z-score is -0.0295 in [1]; 0.43 in [2]; 0.293 in assay [3]; 1.75 in assay [4]; 0.723 in [5]; 0.742 in assay [6]. In addition, the z-score in assay [7] is 0.117 (inactive); in assay [8], 0.0919; in assay [9] it was -1.19; in assay [10], -0.605 (inactive).
Regarding `COC(=O)c1ccc(OC)c(/C=C\CC(CCc2ccccc2)OC(=O)c2ccncc2)c1` (stereo not given), the z-score in assay [1] is -0.568; in assay [2], 0.115; in [3], -0.457; in assay [4], -2.19; in assay [5], -2.2; in [6], -1.28. For the same compound, the z-score in [7] is -1.32 (inactive); in [8] it was -0.745; in [9] it was 0.256; in assay [10], 2.06 (inactive).
Turning to `O=[N+]([O-])c1ccc(C[n+]2ccc(-c3ccc(CO)cc3)cc2)o1`, the z-score in assay [1] was 0.0994; in [2], 0.511; in assay [3], -1.19; in [4] it was 0.266; in assay [5], -1.19; in assay [6], -1.48. Moreover, the z-score in assay [7] was -0.886 (inactive); in [8], 0.187; in [9] it was -0.425; in assay [10] it was -0.335 (inactive).
With `COc1ccc([Si](C)(C)[C@H]2[C@H](CC(=O)N3CCC[C@H]3CO)O[C@@]3(C(=O)N(Cc4ccc(N5C(=O)c6cccc7cccc5c67)cc4)c4ccccc43)[C@@H]2C)cc1`, the z-score was -0.706 in assay [1]; 0.867 in assay [2]; -0.154 in assay [3]; -2.87 in assay [4]; -4.2 in assay [5]; 2.16 in assay [6]. In addition, the z-score in [7] is 1.44 (inactive); in [8], -1.1; in assay [9] it was 0.28; in assay [10], -1.28 (inactive).
As to `O=C(NCc1ccccc1)[C@]1(Cc2ccccc2)N=C(c2ccc(OCCCO)cc2)O[C@@H]1c1ccccc1`, the z-score in [1] was -2.44; in assay [2] it was 0.709; in [3], -1.83; in [4], -2.57; in assay [5], -4.2; in assay [6] it was 0.683. For the same compound, the z-score in [7] was 0.145 (inactive); in assay [8], -1.21; in assay [9], -1.24; in assay [10] it was 0.0976 (inactive).
Consider `CCOC(=O)C[C@H]1[C@H](OC(=O)Cc2ccc3c(c2)OCO3)[C@@H](NC(=O)c2ccccc2)c2cc(OCCCO)ccc2N1C(=O)c1ccccc1`, for which the z-score is -0.11 in [1]; 0.232 in [2]; 1.52 in assay [3]; -0.266 in [4]; 0.503 in [5]; 0.614 in assay [6]. For the same compound, the z-score in assay [7] is 0.746 (inactive); in assay [8], 0.684; in assay [9] it was -0.96; in assay [10] it was 0.323 (inactive).
For `C[C@]12C(=O)N(CCCO)[C@@H]3C(=O)N(c4ccc(Cl)cc4)CC=CC31O[C@@H]1/C=C\CCCOC(=O)C12` (stereo not given in full), the z-score in [1] was 0.348; in assay [2], 0.922; in [3] it was -0.114; in assay [4], 0.14; in [5], -0.191; in assay [6], -0.665. The z-score in [7] was -1.25 (inactive); in assay [8], -0.0538; in assay [9], 1.18; in assay [10] it was -0.0576 (inactive).
As for `C=CC[C@]1(C(=O)N(C)C)N=C(c2ccc(OCCCO)cc2)O[C@H]1c1ccccc1`, the z-score in [1] is 0.203; in assay [2], 1.17; in assay [3], -0.308; in assay [4] it was -0.27; in [5], -1.19; in assay [6] it was 1.5. For the same compound, the z-score in [7] was 0.644 (inactive); in assay [8], -0.741; in assay [9], -1.33; in assay [10], 1.32 (inactive).
Regarding `COc1cc(C(O)C2C=CC3C(=O)NC(=O)C3N2Nc2ccc(Cl)cc2Cl)cc(OC)c1OC` (stereo not given), the z-score is -0.797 in assay [1]; 0.349 in [2]; -0.751 in assay [3]; 0.192 in assay [4]; -1.44 in [5]; -0.359 in assay [6]. Further, the z-score in [7] is -1.63 (inactive); in assay [8] it was -0.82; in [9], 0.483; in assay [10], -0.315 (inactive).
As to `Cc1ccc(S[C@]2(C(=O)O)CC(=O)N(Cc3ccccc3C(F)(F)F)[C@@H]2c2ccc(CO)cc2)cc1`, the z-score in assay [1] is 0.391; in assay [2], -0.208; in [3], 0.775; in [4] it was -0.804; in assay [5] it was 0.393; in [6] it was 0.143. Besides, the z-score in [7] was 0.998 (inactive); in assay [8] it was 0.171; in assay [9] it was -0.446; in assay [10], 0.142 (inactive).
`COc1cc(C(O)C2C=CC3C(=O)N(C)C(=O)C3N2NC(=O)OC(C)(C)C)cc(OC)c1OC` (stereo not given): the z-score was -1.58 in [1]; -0.785 in assay [2]; -0.884 in assay [3]; -2.19 in assay [4]; -0.907 in [5]; -1.66 in assay [6]. For the same compound, the z-score in assay [7] was -0.321 (inactive); in assay [8] it was -0.872; in [9] it was 0.415; in assay [10], -0.679 (inactive).
In the case of `CN1C(=O)C2C=CC(C(O)c3ccc(F)cc3)N(N3CCCCC3)C2C1=O` (stereo not given), the z-score in [1] was -1.1; in [2], -1.24; in assay [3] it was -0.572; in [4] it was -1.05; in assay [5], 0.0924; in assay [6], -1.43. In addition, the z-score was -0.487 (inactive) in assay [7], 0.00989 in assay [8], -0.118 in [9] and -0.707 (inactive) in [10].
Turning to `C[C@@H]1ON(c2ccccc2)[C@H](c2ccccc2)[C@H]1C(=O)N1C(=O)OC[C@H]1Cc1ccccc1`, the z-score in assay [1] is -0.245; in [2] it was 0.701; in assay [3] it was -0.0596; in [4], -1.4; in assay [5] it was -0.0681; in [6], 1.38. For the same compound, the z-score in assay [7] is 0.00493 (inactive); in assay [8], -0.137; in assay [9], -0.645; in assay [10] it was 1.38 (inactive).
Consider `COCCOC(=O)N1C(=O)[C@@]2(c3cc(C#CCNC(N)=O)ccc31)[C@H](c1ccc(OCCO)cc1)N1[C@H](c3ccccc3)[C@H](c3ccccc3)OC(=O)[C@H]1[C@@H]2C(=O)N1CCN(c2ncccn2)CC1`, for which the z-score in assay [1] was -0.142; in [2] it was 0.169; in assay [3], -0.123; in assay [4] it was -0.216; in assay [5], 0.191; in assay [6], -1.76. Moreover, the z-score in assay [7] was 1 (inactive); in assay [8] it was 0.118; in assay [9], -0.572; in assay [10] it was 1.28 (inactive).
For `O=C1O[C@@H](c2ccccc2)[C@@H](c2ccccc2)N2[C@@H](c3ccc(O)cc3)[C@]3(C(=O)Nc4ccc(C#CC5(O)CCCCCC5)cc43)[C@@H](C(=O)N3CCN(c4ncccn4)CC3)[C@H]12`, the z-score is -0.415 in assay [1]; 0.292 in [2]; -0.458 in assay [3]; -0.0835 in assay [4]; -0.813 in assay [5]; -0.512 in assay [6]. Also, the z-score in assay [7] was -0.68 (inactive); in assay [8], -1.05; in [9], -0.203; in assay [10] it was 0.533 (inactive).
